Experimental data as given in PubChem BioAssay AID651813 (National Center for Advancing Translational Sciences (NCATS), 2012).
The whole screen tested about 2,100 compounds, of which about 1,100 (52%) were called active. Another 27% or so got no clear call; they are omitted. So high a share suggests a set chosen from earlier hits. Some of the results follow. Unmarked numbers belong to inactive results. The call rests on the fitted dose curve; in most records, active means well fitted inhibition curve with a large enough effect; inconclusive means small, poorly fitted or top-dose-only effect; inactive means no such curve, though single readings can be large or run the other way.

Biological target: DNA dC->dU-editing enzyme APOBEC-3G (Homo sapiens) (UniProt Q9HC16)
Sequence (Q9HC16 whole entry, looked up): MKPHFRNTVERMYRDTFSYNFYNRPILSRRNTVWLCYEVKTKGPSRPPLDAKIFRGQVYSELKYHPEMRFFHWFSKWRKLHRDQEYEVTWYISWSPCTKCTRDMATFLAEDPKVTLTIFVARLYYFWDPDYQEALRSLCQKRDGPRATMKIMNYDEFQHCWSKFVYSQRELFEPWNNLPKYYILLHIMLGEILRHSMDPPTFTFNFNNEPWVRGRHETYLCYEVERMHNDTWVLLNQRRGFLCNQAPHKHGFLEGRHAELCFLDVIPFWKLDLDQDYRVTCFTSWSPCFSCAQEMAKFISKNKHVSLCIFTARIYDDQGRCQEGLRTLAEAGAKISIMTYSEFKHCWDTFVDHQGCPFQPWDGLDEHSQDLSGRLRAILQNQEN
Test: qHTS for inhibitors of Vif-A3G interactions: Cherry picks counterscreen;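 further: hits raise yellow fluorescence by blocking Vif-driven A3G-eYFP degradation; nearly all actives have a fitted effect of over 70% in size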;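 on max response: max response given as percent of control signal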
Conditions: HeLa A3G-eYFP + Vif (tagged APOBEC3G with the HIV-1 protein that degrades it), eYFP fluorescence, 24 h
Source text: The recent discovery and characterization of host restriction factors, which provide a potent defense to invading retroviruses, has provided new targets for antiviral drug development. APOBEC3G (A3G) and APOBEC3F (A3F) are potent cytidine deaminases that block HIV-1 replication; HIV-1 expresses the Vif protein, which counteracts A3G and A3F by binding to them and inducing their proteasomal degradation. The Vif-A3G and Vif-A3F interactions provide two potential targets for development of small molecules which can interfere with the ability of Vif to degrade A3G or A3F. […] To identify inhibitors that can interfere with Vif mediated degradation of A3G and A3F, we have developed Hela cell lines that stably express A3G or A3F tagged with eYFP at the C-terminal end (A3G-eYFP or A3F-eYFP, respectively) and Vif. In the absence of an inhibitor, Vif induces degradation of A3G-eYFP and A3F-eYFP, and the cells are not fluorescent. In the presence of an inhibitor, it is expected that Vif will be unable to degrade A3G-eYFP and/or A3F-eYFP, resulting in an increase in yellow fluorescence. In this counterscreen assay, Vif A3G was screened against the cherry picks ordered from the MLSMR. NIH Chemical Genomics Center [NCGC] NIH Molecular Libraries Probe Centers Network [MLPCN] MLPCN Grant: MH093245 Assay Submitter (PI): Vinay Pathak, National Cancer Institute
A3G-Vif cells were harvested from T225 flask and resuspended in phenol free OPTI-MEM medium with 5% FBS. Then 5 uL of 140,000 cells/mL resuspended cells was dispensed into each well of low base Aurora COC 1,536-well plates (black walled, clear bottom) using a Multidrop Combi dispenser. After overnight culture at 37 deg C with 5% CO2, a total of 23 nL of compounds at 5 selected concentrations from the NPC or positive control (2 mM stock of MG132) in DMSO was transferred to each well of the assay plate using a pintool (Kalypsys, San Diego, CA), and the plates were further incubated at 37 deg C with 5% CO2 for 24 hours. After that, the plates were measured on Acumen Explorer (TTP Lab Tech). The fluorescence was detected by 488 nm/Ex and […].
Potency means the concentration at half of the fitted maximal effect.

Compound	Potency	max response [%]
O=C(CC1CC2CCC1C2)Nc1nc(-c2ccccn2)cs1 (stereo not given)		10.6
Cc1sc2nc(SCC(=O)N3CCOCC3)[nH]c(=O)c2c1-c1ccccc1		-5.17
CN(C)c1ccc(/C=C/C(=O)c2ccc(O)cc2)cc1		57
CCN1/C(=C/c2cccc[n+]2C)Sc2ccc(OC)cc21	20.6 µM (active)	
C/C(=N/Nc1ccc([N+](=O)[O-])cc1)c1c[nH]c2ccccc12	18.4 µM (active)	
COc1ccc2nc(SCC(C)=O)c(C#N)cc2c1	3.66 µM (active)	
Cc1cnc(NC(=O)CC(C)c2ccccc2)s1 (stereo not given)	5.59 µM (active)	
COc1cc2cc(-c3ccc(OC)c(OC)c3C)nc(N)c2cc1OC	2.8 µM (active)	
Nc1c(C(=O)Nc2ccc(S(=O)(=O)N3CCCC3)cc2)sc2nc3cc4c(cc3cc12)CCC4	10.3 µM (active)	
O=C(CSc1n[nH]c(-c2ccccn2)n1)Nc1ccc(Cl)cc1		17.5
COc1ccccc1CNC(=O)c1ccc2nc3[nH]c4ccccc4c3nc2c1		6.47
COCc1ccc(O)c2ncccc12		15.6
CC(=O)Nc1ccc(CC(=O)NCCC(c2ccccc2)c2ccccc2)cc1	15.8 µM (active)	
CN(C)CCN(C(=O)/C=C/c1cccs1)c1nc2c(F)cc(F)cc2s1		-22.8
CCOc1ccc(S(=O)(=O)NCc2ccccn2)cc1NC(=O)c1ccccc1	3.96 µM (active)	
CC(=O)c1cc2c(cc1NS(=O)(=O)c1ccc(C)cc1)OCCO2	12.5 µM (active)	
Cc1ccc(C2NC(=O)c3ccccc3N2)s1 (stereo not given)	12.5 µM (active)	
O=C(c1ccccc1)C1C(=O)c2ccccc2C1=O		-3.97
CC(CC(=O)Nc1ccc2c(c1)c(=O)n(C)n2-c1ccccc1)c1ccccc1 (stereo not given)	3.96 µM (active)	
O=C(Nc1nc(-c2ccccn2)cs1)C1CCCC1		-16.3
O=C(NCCN1C(=O)S/C(=C\c2ccc(OC(F)F)cc2)C1=O)c1cnccn1	12.5 µM (active)	
COc1cccc(NC(=O)c2oc3ccc(S(=O)(=O)N4CCC5(CC4)OCCO5)cc3c2C)c1	23.1 µM (active)	
CC(=O)Nc1ccc(C2=CC(=O)C[C@H](c3ccc(Cl)cc3)C2)cc1	18.4 µM (active)	
O=C(Nc1ncc(Cc2ccc(SC(F)F)cc2)s1)c1ccccc1	1.98 µM (active)	

Compound	Potency	max response [%]
CC[n+]1ccc(/C=C/c2c[nH]c3ccccc23)cc1	9.2 µM (active)	
O=C(c1ccc(CS(=O)c2ccccc2Cl)o1)N1CCN(c2ccccc2F)CC1 (stereo not given)	2.91 µM (active)	
CCCn1c(CN2CCN(C(=O)OCC)CC2)nc2cc(NC(=O)C(C)C)ccc21	11.2 µM (active)	
CCOC(=O)c1sc(NC(=S)NC(=O)c2ccco2)nc1C		-15.3
COc1cc(OC)cc(C(=O)N2CC(=O)Nc3ccccc32)c1	3.53 µM (active)	
CC(=O)c1cccc(NC(=S)N2c3ccccc3CC2C)c1 (stereo not given)		10.2
CN(C)c1ccc(/C=C(\C#N)c2nc3ccccc3c(=O)[nH]2)cc1	0.411 µM (active)	
CN(C)c1ccc(/C=C2\NC(=S)N(Cc3ccccc3)C2=O)cc1	2.5 µM (active)	
CCN(CC)c1ccc(/C=C/C2=C3C=CC=CC3NC=C2)cc1 (stereo not given)	20.6 µM (active)	
COc1ccc(-c2csc(NC(=S)NC(=O)/C=C/c3ccco3)n2)cc1Br	3.14 µM (active)	
CCN1/C(=C/C=C2/SC(=Nc3cccc4ncccc34)N(C)C2=O)Sc2ccccc21	4.11 µM (active)	
Cn1ccnc1Sc1nc2ccccc2nc1NS(=O)(=O)c1ccccc1		-7.62
CCOC(=O)c1c(-c2ccc(OC)cc2)csc1/N=C/C1C(=O)CCCC1=O		-18.7
Cc1sc(NC(=O)c2sc3nc4c(C)cccc4cc3c2N)c(C#N)c1C	17.7 µM (active)	
Cc1c(C(=O)Nc2ccc(C(C)C)cc2)sc2nc3n(c(=O)c12)CCC3		6.74
Nc1ccccc1C=C1Cc2ccccc2C1=O	7.31 µM (active)	
COc1ccc2o/c(=N/NC(=O)c3cccs3)c(C(N)=O)cc2c1	12.5 µM (active)	
CCOc1cc(/C=C(/C#N)C(=O)Nc2ccc(O)cc2)cc(Br)c1O	17.7 µM (active)	
COc1ccccc1Nc1nnc(SCC2CCCCO2)s1 (stereo not given)	17.7 µM (active)	
COc1ccc(C)c(Cn2c(-c3nonc3N)nc3ccccc32)c1	3.14 µM (active)	
C=CCN1C(=O)/C(=C2/Sc3ccc(OC)cc3N2C)SC1=Nc1cccc(O)c1	18.4 µM (active)	
CCN(CC)c1ccc(/C=N/NC(=O)c2ccco2)c(O)c1	7.9 µM (active)	
O=[N+]([O-])c1ccc(/C=N/Nc2ccc3ccccc3c2)o1	4.98 µM (active)	
O=C(Nc1ccccc1OC(=O)c1ccccc1)c1ccccc1	17.7 µM (active)	

Compound	Potency	max response [%]
CC(=O)c1cccc(-c2ccnc3c2CC(C(=O)NCC2CCOCC2)O3)c1 (stereo not given)	5.59 µM (active)	
Cc1ccc2c(c1)sc(-c1ccc(N(C)C)cc1)[n+]2C	2.91 µM (active)	
Clc1ccc(/C=N/NC2=Nc3cccc4cccc2c34)cc1	20.6 µM (active)	
Cc1cc(C)c(NC(=O)Cn2c(=O)n(Cc3ccc(C(=O)NCc4ccco4)cc3)c(=O)c3sccc32)c(C)c1	18.4 µM (active)	
Cc1cc2nc(SCCOC(=O)Nc3cccc(Cl)c3)nc(C)c2cc1C		0.137
Nc1c(C(=O)C2CC2)sc2nc(-c3cccs3)cc(C(F)(F)F)c12	0.461 µM (active)	
Cc1c(N=C2N=C(NC(=O)c3cccs3)c3ccccc32)c(=O)n(-c2ccccc2)n1C	12.5 µM (active)	
Cc1cccc(C)c1NC(=S)NC(C)CCc1ccccc1 (stereo not given)		-1.19
Nc1c(C(=O)c2ccccc2)sc2snc(SCC(=O)c3ccccc3)c12	14 µM (active)	
COc1ccc(NC(=O)C(NC(=O)/C=C\c2ccc3c(c2)OCO3)c2ccccc2)cc1 (stereo not given)		-17
CCN1C(=S)SC(=O)C1=C1C=C(C)N(Cc2ccco2)C(C)=C1	15.8 µM (active)	
N=C1S/C(=C\c2ccc(-c3cccc(Cl)c3)o2)C(=O)N1c1nccs1	16.4 µM (active)	
COc1ccc2c(c1)c1nc3ccccc3nc1n2Cc1ccc(OC)c(OC)c1	25.9 µM (active)	
COc1ccc(-c2cnc3c(NC=O)cc(-c4ccccc4)cn23)cc1OC	3.14 µM (active)	
N#C/C(=C\c1cccc(O)c1)c1nc2ccccc2o1	7.04 µM (active)	
O=[N+]([O-])c1cc(Cl)c2cccnc2c1O		30.7
O=C1OC(/C(=C\Nc2cc(Cl)ccc2O)[N+](=O)[O-])c2ccccc21 (stereo not given)		4.09
CCOC(=O)N1CCc2c(sc3c2C(=O)NC(c2ccc(N(C)C)cc2)N3)C1 (stereo not given)	4.11 µM (active)	
Cc1ccc(NC(=O)CO/N=C/c2ccc(N(C)C)cc2)cc1	23.1 µM (active)	
O=C(N/N=C/c1cccc2ccccc12)c1n[nH]c2c1CCCC2	3.53 µM (active)	
Cc1ccc2c(Cl)c(C)c(N3CCCC3)nc2n1		-28.8
CC(C)(C)c1ccc(OCC(=O)Nc2ccc3c4c(cccc24)C(=O)NC3=O)cc1		43.9
CC(=O)/C(=C\N(C)C)Sc1ccc(Cl)cc1		12
Cc1ccc(S(=O)(=O)Nc2nc3ccccc3nc2Nc2cccc(S(=O)(=O)N3CCCC3)c2)cc1	23.1 µM (active)	

Compound	Potency	max response [%]
CC(C)CN(CC(C)C)c1ccc(/C=C/c2ccnc3ccccc23)cc1	16.4 µM (active)	
C[C@H](O)[C@@H]1CN2CCc3c([nH]c4ccccc34)[C@@H]2C[C@@H]1N(C)C(=O)c1ccco1	12.5 µM (active)	
Cc1cc2nc3s/c(=C/c4ccc(-c5ccccc5C(=O)O)o4)c(=O)n3c2cc1C	23.1 µM (active)	
CCn1c(SCC(=O)Nc2cccc(O)c2)nc2c1c(=O)n(C)c(=O)n2C		-1.18
COc1cc(C(=O)Nc2ccc3ccccc3c2)cc(OC)c1OC	1.58 µM (active)	
Cc1ccc(Cn2nnc3c(=O)n(CC(=O)NCc4ccccc4)cnc32)cc1	8.86 µM (active)	
COc1ccc2c(c1)c1nc3ccccc3nc1n2Cc1ccc(OC(C)C)c(OC)c1	23.1 µM (active)	
COc1ccccc1NS(=O)(=O)c1cc([N+](=O)[O-])ccc1N/N=C/c1c[nH]c2ccccc12	9.2 µM (active)	
NNC(=S)Nc1c(F)cc(F)cc1Br		-0.636
CC(=O)n1c2ccccc2c2nc3ccccc3nc21	2.59 µM (active)	
N#C/C(=C\c1ccccc1[N+](=O)[O-])C(=O)NCc1ccccc1		2.31
CN(C)c1ccc(/C=C/c2ccnc3ccc(I)cc23)cc1	5.17 µM (active)	
Cc1ccc(/C=C/c2ccc(N(C)C)cc2)[n+](C)c1	17.7 µM (active)	
O=C(Cn1ncc(Cl)c(Cl)c1=O)NC(=O)NC1CCCCC1	14 µM (active)	
COc1cc(C(=O)N2CC(=O)Nc3ccccc32)cc(OC)c1OC	17.7 µM (active)	
COc1ccc(NC(=O)C2(C)Cc3c(-c4cccc(NC(C)=O)c4)ccnc3O2)cn1 (stereo not given)	1.98 µM (active)	
CCCCOc1ccc(-c2cc(C(F)(F)F)c(C#N)c(SCC(=O)O)n2)cc1	23.1 µM (active)	
COc1ccccc1NC(=O)c1oc2ccccc2c1NC(=O)c1cccc(OC)c1OC	5.8 µM (active)	
CCOC(=O)C1CCCN(C(=O)c2ccc3nc(-c4cccc(OC)c4)oc3c2)C1 (stereo not given)	7.04 µM (active)	
COC(=O)c1ccc(Oc2cc(C)nc(SC)n2)cc1	8.86 µM (active)	
COC(=O)Cn1c(C)c(/C=C/c2cc[n+](C)cc2)c2ccccc21	9.2 µM (active)	
O=C1CCCN1c1ccc(S(=O)(=O)Nc2ccc3c(c2)OCCO3)cc1	5.59 µM (active)	
Cc1ccc2nc3sc(C(=O)N4CCCc5ccccc54)c(N)c3cc2c1	7.9 µM (active)	
